These results are taken from ChEMBL document CHEMBL4513154, “CO-ADD screening of Jain University (India) compounds”.

The test system of one experiment is Staphylococcus aureus. As to conditions: Concentration 32 ug.mL-1; ASSAY_TEST Inhibition of Bacterial Growth; detection method Absorption (OD600); MEDIA CAMHB; plate type 384well; NBS; CORNING #3640; time 18 hr.
The test system of another experiment is Escherichia coli. As to conditions: Concentration 32 ug.mL-1; ASSAY_TEST Inhibition of Bacterial Growth; detection method Absorption (OD600); MEDIA CAMHB; plate type 384well; NBS; CORNING #3640; time 18 hr.

Measured potencies and affinities stand elsewhere.

For orientation: Inhibition means the change of the read-out against control, counted positive when it falls.

For `Clc1cccc2[nH]c(-c3cscn3)nc12`, the Inhibition with Staphylococcus aureus is -11.71%; in the experiment with Escherichia coli it was -6.5%.
As for `Clc1cccc2c1nc(-c1cscn1)n2Cc1ccccc1`, the values for the Inhibition in the experiment on Staphylococcus aureus and with Escherichia coli were -5.58% and -9.3%, respectively.
Consider `O=[N+]([O-])c1ccc(Cn2c(-c3cscn3)nc3ccccc32)cc1`, for which the Inhibition was 0.92% in the experiment with Staphylococcus aureus and -6.04% in the experiment with Escherichia coli.
The corresponding values for `Fc1cc(Cn2c(-c3cscn3)nc3c(Cl)cccc32)cc(C(F)(F)F)c1` are 6.77% and 3.26%.
The corresponding values for `CC(C)c1ccc(Cn2c(-c3cscn3)nc3c(Cl)cccc32)cc1` are 1.32% and -0.45%.
`CCc1ccc(Nc2nc(N)c(-c3nc4ccccc4c(=O)n3-c3ccccc3)s2)cc1`: the Inhibition is given as 14.54% with Staphylococcus aureus and -0.69% with Escherichia coli.
Take `N#Cc1ccc(Cn2c(-c3cscn3)nc3c(Cl)cccc32)cc1`: the values for the Inhibition in the experiment with Staphylococcus aureus and with Escherichia coli were -3.58% and -8.14%, respectively.
The corresponding values for `Nc1nc(Nc2ccccc2)sc1-c1nc2ccccc2c(=O)n1-c1ccccc1` are 10.63% and 1.98%.
The corresponding values for `Cn1c(-c2cscn2)nc2c(Cl)cccc21` are -0.57% and -9.25%.
In the case of `N=C(Nc1ccccc1Cl)c1cscn1`, the values for the Inhibition in the experiment with Staphylococcus aureus and in the experiment with Escherichia coli were 4.17% and 18.4%, respectively.
The corresponding values for `Nc1nc(Nc2ccc(Cl)cc2)sc1-c1nc2ccccc2c(=O)n1-c1ccccc1` are 3.07% and -2.8%.
The corresponding values for `Clc1ccc2c(c1)nc(-c1cscn1)n2Cc1ccccc1` are -3.7% and -7.11%.
`N#Cc1ccccc1-c1ccc(Cn2c(-c3cscn3)nc3ccc(Cl)cc32)cc1`: the Inhibition is listed as -8.21% in the experiment on Staphylococcus aureus and -6.57% with Escherichia coli.
In the same order, the values of `CCc1ccc(Nc2nc(N)c(-c3nc4ccccc4c(=O)n3-c3ccc(CC)cc3)s2)cc1` are 1.66% and -1.71%.
`CCc1ccc(Nc2nc(N)c(-c3nc4ccccc4c(=O)n3-c3ccc(Cl)cc3)s2)cc1`: the Inhibition in the experiment with Staphylococcus aureus worked out at 11.42%; in the experiment on Escherichia coli it was 0.09%.
As for `Nc1nc(Nc2ccccc2)sc1-c1nc2ccccc2c(=O)n1-c1ccc(Cl)cc1`, the Inhibition in the experiment with Staphylococcus aureus is recorded as 3.1%; with Escherichia coli, -14.74%.
The corresponding values for `Cn1c(-c2cscn2)nc2cc(Cl)ccc21` are -4.5% and -10.62%.
In the same order, the values of `CCc1ccc(-n2c(-c3sc(Nc4ccccc4)nc3N)nc3ccccc3c2=O)cc1` are 9.22% and -7.31%.
The corresponding values for `N#Cc1ccccc1-c1ccc(Cn2c(-c3cscn3)nc3cc(Cl)ccc32)cc1` are -3.28% and -8.05%.
Regarding `N=C(Nc1ccccc1)c1cscn1`, the values for the Inhibition with Staphylococcus aureus and in the experiment on Escherichia coli were -2.93% and 3.08%, respectively.
In the same order, the values of `Clc1ccc2nc(-c3cscn3)n(Cc3ccccc3)c2c1` are -8.96% and -8.13%.
For the compound `N#Cc1ccccc1-c1ccc(Cn2c(-c3cscn3)nc3ccccc32)cc1`, the results for the Inhibition in the experiment on Staphylococcus aureus and in the experiment with Escherichia coli were 0.09% and -0.92%, respectively.
On to `N#Cc1ccccc1-c1ccc(Cn2c(-c3cscn3)nc3c(Cl)cccc32)cc1`, for which the Inhibition in the experiment on Staphylococcus aureus is on record as 2.86%; in the experiment with Escherichia coli it was 1.52%.
